Results published in PubChem BioAssay (EPA / NIEHS).
Activity calls are given as the source filed them. How the source made its calls: active means hit-call score of the fitted dose curve at least 0.9, where 1 is the maximum; inactive means score below 0.9.

Assays:
Conditions in all cases: mRNA level, 48 h; actives raise or lower the signal
[1] = read-out: Tumor necrosis factor receptor superfamily member 6 (Homo sapiens) (UniProt P25445); experiment: LTEA_HepaRG_FAS: Life Technologies and Expression Analysis (LTEA) Assay for Fas cell surface death receptor (FAS) using HepaRG (AID 2283447)
Outline: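 FAS transcript level was measured by TaqMan qRT-PCR against three housekeeping genes after 48 h chemical exposure. Cells were HepaRG, 0.5% DMSO vehicle, with a top concentration of 100 uM and half-log dilutions over eight points, in duplicate.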

[2] = read-out: Fatty acid synthase (Homo sapiens) (UniProt P49327); experiment: LTEA_HepaRG_FASN: Life Technologies and Expression Analysis (LTEA) Assay for Fatty Acid Synthase (FASN) using HepaRG (AID 2283448);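 on AC50: differentiated human HepaRG liver cells in serum-free induction medium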
Outline: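 FASN expression changes, up or down relative to 0.5% DMSO, were measured by qRT-PCR in human HepaRG cells after 48 h treatment with chemicals at eight concentrations (half-log steps from 100 uM).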

[3] = read-out: Cyclin D2 (CCND2), CCND2 (gene 894); experiment: LTEA_HepaRG_CCND2: Life Technologies and Expression Analysis (LTEA) Assay for Cyclin D2 (CCND2) using HepaRG (AID 2283449)
Outline: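 Read-out is CCND2 mRNA level measured by qRT-PCR in human HepaRG liver cells and normalised to three housekeeping genes. Chemicals were applied for 48 h at up to 100 uM, with gain or loss fitted relative to 0.5% DMSO.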

[4] = read-out: Cyclin Dependent Kinase Inhibitor 1A (CDKN1A), CDKN1A (gene 1026); experiment: LTEA_HepaRG_CDKN1A: Life Technologies and Expression Analysis (LTEA) Assay for Cyclin Dependent Kinase Inhibitor 1A (CDKN1A) using HepaRG (AID 2283450)
Outline: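 Read-out is CDKN1A mRNA by TaqMan qRT-PCR, normalized to three housekeeping genes and fitted in both directions against the DMSO baseline. Human HepaRG cells were treated 48 h with test chemicals up to 100 uM in half-log steps, 0.5% DMSO.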

[5] = read-out: Cyclin D1 (CCND1), CCND1 (gene 595); experiment: LTEA_HepaRG_CCND1: Life Technologies and Expression Analysis (LTEA) Assay for Cyclin D1 (CCND1) using HepaRG (AID 2283451);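 on AC50: differentiated human HepaRG liver cells in serum-free induction medium; TaqMan qRT-PCR transcript level normalised to ACTB GAPDH and POLR2A housekeeping genes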
Outline: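 HepaRG plated 48 h, medium switched to serum-free induction medium, chemicals added in duplicate (top 100 uM, half-log steps, 0.5% DMSO) for 48 h, cells lysed, RNA measured by TaqMan qRT-PCR.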

[6] = read-out: catalase (CAT), CAT (gene 847); experiment: LTEA_HepaRG_CAT: Life Technologies and Expression Analysis (LTEA) Assay for catalase (CAT) using HepaRG (AID 2283452)
Outline: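 Expression of CAT was quantified by TaqMan qRT-PCR with ACTB/GAPDH/POLR2A normalization after 48 h chemical exposure of HepaRG. Eight-point half-log series, top 100 uM, in 0.5% DMSO; gain or loss fitted against vehicle.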

[7] = read-out: flavin-containing dimethylaniline monooxygenases 3 (FMO3), FMO3 (gene 2328); experiment: LTEA_HepaRG_FMO3: Life Technologies and Expression Analysis (LTEA) Assay for flavin-containing dimethylaniline monooxygenases 3 (FMO3) using HepaRG (AID 2283453);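 on AC50: differentiated human HepaRG liver cells in serum-free induction medium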
Outline: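 Differentiated HepaRG cells in serum-free induction medium, exposed 48 h in duplicate to 8 half-log concentrations up to 100 uM in 0.5% DMSO. FMO3 mRNA by qRT-PCR, normalized to ACTB, GAPDH, POLR2A; bidirectional fit vs DMSO.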

[8] = read-out: Cytochrome P450 (CYP1A1), CYP1A1 (gene 1543); experiment: LTEA_HepaRG_CYP1A1: Life Technologies and Expression Analysis (LTEA) Assay for Cytochrome P450 (CYP1A1) using HepaRG (AID 2283454)
Outline: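 HepaRG, 48 h post-plating switched to serum-free induction medium; 8-pt conc-response (top 100 uM, half-log, 0.5% DMSO), duplicates, 48 h. Lysis in RLT, TaqMan qRT-PCR for CYP1A1; gain or loss vs DMSO.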

[9] = read-out: Forkhead box O1 (FOXO1), FOXO1 (gene 2308); experiment: LTEA_HepaRG_FOXO1: Life Technologies and Expression Analysis (LTEA) Assay for Forkhead box O1 (FOXO1) using HepaRG (AID 2283456)
Outline: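 Readout is FOXO1 transcript level by multiplexed qRT-PCR against three housekeeping genes, curve-fitted in both directions relative to 0.5% DMSO vehicle. Human HepaRG cultures received chemicals for 48 h, up to 100 uM in half-log steps.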

[10] = read-out: ABC Transporter (ABCB1), ABCB1 (gene 5243); experiment: LTEA_HepaRG_ABCB1: Life Technologies and Expression Analysis (LTEA) Assay for ABC Transporter (ABCB1) using HepaRG (AID 2283460)
Outline: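 Expression of ABCB1 was quantified by qRT-PCR against three housekeeping genes after human HepaRG cultures received test chemicals for 48 hours. Concentrations spanned eight half-log steps topping at 100 uM in 0.5% DMSO; gain or loss of signal was fitted relative to vehicle.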

[11] = read-out: growth arrest and DNA damage 45 (GADD45B), GADD45B (gene 4616); experiment: LTEA_HepaRG_GADD45B: Life Technologies and Expression Analysis (LTEA) Assay for growth arrest and DNA damage 45 (GADD45B) using HepaRG (AID 2283461)
Outline: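 HepaRG, ~100,000 cells/well, 48 h plating; serum-free induction medium; cpd 100 uM top, half-log x8, 0.5% DMSO, duplicate, 48 h; lysis in RLT, RNA isolation, qRT-PCR; norm ACTB/GAPDH/POLR2A; bidirectional fit vs DMSO.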

[12] = read-out: ABC Transporter (ABCC3), ABCC3 (gene 8714); experiment: LTEA_HepaRG_ABCC3: Life Technologies and Expression Analysis (LTEA) Assay for ABC Transporter (ABCC3) using HepaRG (AID 2283462)
Outline: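 Human HepaRG, 48 h dosing, 8-pt half-log series from 100 uM, 0.5% DMSO vehicle, duplicates. ABCC3 mRNA by TaqMan qRT-PCR, housekeeping-normalized; bidirectional curve fit vs DMSO.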

[13] = read-out: ABC Transporter (ABCB11), ABCB11 (gene 8647); experiment: LTEA_HepaRG_ABCB11: Life Technologies and Expression Analysis (LTEA) Assay for ABC Transporter (ABCB11) using HepaRG (AID 2283463)
Outline: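 ABCB11 transcript levels are read by Fluidigm TaqMan qRT-PCR after 48 h chemical treatment of human HepaRG cells. Concentrations span 100 uM downward in half-log steps with 0.5% DMSO; gain or loss is fitted against DMSO controls.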

[14] = read-out: ABC Transporter (ABCC2), ABCC2 (gene 1244); experiment: LTEA_HepaRG_ABCC2: Life Technologies and Expression Analysis (LTEA) Assay for ABC Transporter (ABCC2) using HepaRG (AID 2283464)
Outline: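 HepaRG, 48 h post-plating; serum-free induction medium; cpd 8-pt, 100 uM top, half-log, 0.5% DMSO, duplicate, 48 h. Readout: ABCC2 mRNA by qRT-PCR, norm. ACTB/GAPDH/POLR2A. Bidirectional fit vs DMSO baseline.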

[15] = read-out: Broad substrate specificity ATP-binding cassette transporter ABCG2 (Homo sapiens) (UniProt Q9UNQ0); experiment: LTEA_HepaRG_ABCG2: Life Technologies and Expression Analysis (LTEA) Assay for ABC Transporter (ABCG2) using HepaRG (AID 2283465)
Outline: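 Read-out is ABCG2 mRNA induction or loss quantified by qRT-PCR after 48 h chemical treatment of human HepaRG cells, normalized to three housekeeping genes. Concentrations reached 100 uM top in half-log steps; fitting was bidirectional against 0.5% DMSO.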

[16] = read-out: ATP-citrate lyase (ACLY), ACLY (gene 47); experiment: LTEA_HepaRG_ACLY: Life Technologies and Expression Analysis (LTEA) Assay for ATP-citrate lyase (ACLY) using HepaRG (AID 2283466)
Outline: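 HepaRG, 48 h exposure, 8-pt half-log dilutions (top 100 uM), 0.5% DMSO. Readout: ACLY mRNA, TaqMan qRT-PCR, housekeeping-normalized (ACTB/GAPDH/POLR2A). Bidirectional curve fit vs DMSO.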

[17] = read-out: CFLAR gene, CFLAR (gene 8837); experiment: LTEA_HepaRG_CFLAR: Life Technologies and Expression Analysis (LTEA) Assay for CFLAR gene using HepaRG (AID 2283455)
Outline: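 HepaRG, 48 h exposure, 8-pt conc-response (100 uM top, half-log), 0.5% DMSO vehicle, duplicates. CFLAR expression by qRT-PCR; ACTB/GAPDH/POLR2A normalization; gain or loss fit vs DMSO baseline.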

[18] = read-out: growth arrest and DNA damage 45 (GADD45A), GADD45A (gene 1647); experiment: LTEA_HepaRG_GADD45A: Life Technologies and Expression Analysis (LTEA) Assay for growth arrest and DNA damage 45 (GADD45A) using HepaRG (AID 2283458)
Outline: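 Cells plated and cultured 48 h, switched to serum-free induction medium, then dosed for 48 h (100 uM top, half-log dilutions, 0.5% DMSO). RNA was isolated and transcript measured by Fluidigm qRT-PCR.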

[19] = read-out: Forkhead box O3 (FOXO3), FOXO3 (gene 2309); experiment: LTEA_HepaRG_FOXO3: Life Technologies and Expression Analysis (LTEA) Assay for Forkhead box O3 (FOXO3) using HepaRG (AID 2283459)
Outline: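 HepaRG, 48 h post-dose; 8 conc., half-log from 100 uM, 0.5% DMSO, duplicates; serum-free induction medium. Readout: FOXO3 mRNA, TaqMan qRT-PCR, housekeeping-normalized. Bidirectional curve fit vs DMSO baseline.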

Measured: AC50

Fatty acid synthase (Homo sapiens), sequence (P49327 whole entry, looked up): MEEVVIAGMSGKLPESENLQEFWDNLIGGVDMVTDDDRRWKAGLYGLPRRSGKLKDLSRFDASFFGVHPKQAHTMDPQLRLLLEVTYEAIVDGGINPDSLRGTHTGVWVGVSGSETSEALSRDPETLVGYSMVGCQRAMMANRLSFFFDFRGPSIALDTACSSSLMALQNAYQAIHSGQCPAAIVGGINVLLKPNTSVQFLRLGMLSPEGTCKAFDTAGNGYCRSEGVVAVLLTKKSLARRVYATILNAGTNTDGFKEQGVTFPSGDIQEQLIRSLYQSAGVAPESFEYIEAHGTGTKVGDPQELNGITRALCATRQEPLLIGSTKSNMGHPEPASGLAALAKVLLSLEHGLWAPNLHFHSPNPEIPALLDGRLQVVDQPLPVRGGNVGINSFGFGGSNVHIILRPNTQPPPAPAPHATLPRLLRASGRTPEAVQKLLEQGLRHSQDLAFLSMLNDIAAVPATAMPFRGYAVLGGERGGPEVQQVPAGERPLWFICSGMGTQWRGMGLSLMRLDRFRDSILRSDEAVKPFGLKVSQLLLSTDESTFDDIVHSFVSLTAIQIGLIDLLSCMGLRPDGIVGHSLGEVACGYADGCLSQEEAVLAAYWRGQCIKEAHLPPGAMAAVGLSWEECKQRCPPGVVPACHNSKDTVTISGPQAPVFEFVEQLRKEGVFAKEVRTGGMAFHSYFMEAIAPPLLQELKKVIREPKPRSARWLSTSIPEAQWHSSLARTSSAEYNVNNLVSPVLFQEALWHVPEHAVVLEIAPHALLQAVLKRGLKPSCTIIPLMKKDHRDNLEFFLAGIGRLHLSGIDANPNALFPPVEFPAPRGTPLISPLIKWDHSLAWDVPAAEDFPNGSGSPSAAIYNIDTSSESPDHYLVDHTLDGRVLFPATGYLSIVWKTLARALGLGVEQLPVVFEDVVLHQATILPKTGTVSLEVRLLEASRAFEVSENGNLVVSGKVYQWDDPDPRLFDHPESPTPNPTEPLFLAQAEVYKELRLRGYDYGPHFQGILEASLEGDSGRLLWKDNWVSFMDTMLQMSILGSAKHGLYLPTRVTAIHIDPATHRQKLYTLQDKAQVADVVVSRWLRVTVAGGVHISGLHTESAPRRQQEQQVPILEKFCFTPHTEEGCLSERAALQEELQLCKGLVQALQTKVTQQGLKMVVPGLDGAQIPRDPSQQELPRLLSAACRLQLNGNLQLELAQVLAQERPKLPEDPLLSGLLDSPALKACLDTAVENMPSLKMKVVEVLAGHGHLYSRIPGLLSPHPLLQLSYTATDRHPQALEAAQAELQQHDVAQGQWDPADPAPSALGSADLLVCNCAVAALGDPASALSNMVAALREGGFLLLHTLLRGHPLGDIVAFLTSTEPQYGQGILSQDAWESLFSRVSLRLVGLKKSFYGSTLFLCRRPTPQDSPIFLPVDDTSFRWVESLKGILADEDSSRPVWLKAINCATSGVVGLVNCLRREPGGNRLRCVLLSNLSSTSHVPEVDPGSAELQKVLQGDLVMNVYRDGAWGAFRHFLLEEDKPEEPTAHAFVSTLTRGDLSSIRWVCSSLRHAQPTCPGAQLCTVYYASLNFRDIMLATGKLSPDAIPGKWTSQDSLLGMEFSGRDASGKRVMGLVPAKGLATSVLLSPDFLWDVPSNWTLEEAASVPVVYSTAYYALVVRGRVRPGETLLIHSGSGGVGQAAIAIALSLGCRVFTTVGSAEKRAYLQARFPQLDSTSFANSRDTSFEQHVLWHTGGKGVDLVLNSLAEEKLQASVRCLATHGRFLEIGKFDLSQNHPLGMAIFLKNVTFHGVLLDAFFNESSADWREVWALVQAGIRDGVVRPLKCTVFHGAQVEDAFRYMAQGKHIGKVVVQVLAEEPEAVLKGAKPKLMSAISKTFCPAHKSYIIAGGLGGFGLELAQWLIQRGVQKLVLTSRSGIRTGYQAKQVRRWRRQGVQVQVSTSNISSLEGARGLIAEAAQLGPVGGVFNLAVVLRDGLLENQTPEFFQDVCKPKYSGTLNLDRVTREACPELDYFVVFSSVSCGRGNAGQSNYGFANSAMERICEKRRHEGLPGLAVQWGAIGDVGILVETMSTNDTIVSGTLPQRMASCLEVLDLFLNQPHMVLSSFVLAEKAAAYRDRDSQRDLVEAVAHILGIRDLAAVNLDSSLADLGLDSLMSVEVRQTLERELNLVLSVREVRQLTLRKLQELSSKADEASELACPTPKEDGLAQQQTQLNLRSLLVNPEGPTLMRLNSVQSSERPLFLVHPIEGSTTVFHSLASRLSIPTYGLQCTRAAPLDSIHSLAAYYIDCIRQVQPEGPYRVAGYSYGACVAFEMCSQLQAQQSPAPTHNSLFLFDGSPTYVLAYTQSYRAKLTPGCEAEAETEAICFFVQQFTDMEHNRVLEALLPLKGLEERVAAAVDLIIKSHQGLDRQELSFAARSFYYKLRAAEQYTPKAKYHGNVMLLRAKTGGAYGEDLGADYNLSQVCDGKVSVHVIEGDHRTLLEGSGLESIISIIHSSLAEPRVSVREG
Broad substrate specificity ATP-binding cassette transporter ABCG2 (Homo sapiens), sequence (Q9UNQ0 whole entry, looked up): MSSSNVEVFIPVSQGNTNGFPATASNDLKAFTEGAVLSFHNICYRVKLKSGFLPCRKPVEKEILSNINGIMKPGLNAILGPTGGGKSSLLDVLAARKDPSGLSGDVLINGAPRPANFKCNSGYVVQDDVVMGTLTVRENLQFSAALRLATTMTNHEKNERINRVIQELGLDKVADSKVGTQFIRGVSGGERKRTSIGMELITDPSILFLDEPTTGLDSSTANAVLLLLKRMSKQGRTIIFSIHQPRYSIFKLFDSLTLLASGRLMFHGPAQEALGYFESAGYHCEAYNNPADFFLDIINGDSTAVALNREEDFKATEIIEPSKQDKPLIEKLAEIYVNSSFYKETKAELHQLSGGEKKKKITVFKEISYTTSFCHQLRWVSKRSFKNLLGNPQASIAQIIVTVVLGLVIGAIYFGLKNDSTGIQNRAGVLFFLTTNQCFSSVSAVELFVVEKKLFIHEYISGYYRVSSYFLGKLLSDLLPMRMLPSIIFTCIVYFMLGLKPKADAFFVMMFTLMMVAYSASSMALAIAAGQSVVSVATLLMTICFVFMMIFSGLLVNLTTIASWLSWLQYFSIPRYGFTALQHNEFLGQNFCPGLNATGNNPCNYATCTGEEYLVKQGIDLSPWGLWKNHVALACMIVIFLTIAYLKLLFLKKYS

COP(=O)(OC)OC(Br)C(Cl)(Cl)Br (centres undefined)
active: [8] 50 µM
not listed: [17] | [18] | [19]
inactive: all other assays above

COc1cc(OC)nc(Sc2cccc(Cl)c2C(=O)O)n1
not listed: [3]
inactive: all other assays above

C=C(C)[C@H]1Cc2c(ccc3c2O[C@@H]2COc4cc(OC)c(OC)cc4[C@@H]2C3=O)O1
inactive: [3] | [17] | [12] | [16]
active: [1] 13.1 µM | [2] 20.8 µM | [4] 1.41 µM | [5] 22.8 µM | [6] 1.75 µM | [7] 5.89 µM | [8] 2.44 µM | [9] 11.7 µM | [18] 6.57 µM | [10] 18.6 µM | [13] 7.9 µM | [14] 15.2 µM | [15] 1.18 µM

COP(=O)(OC)C(O)C(Cl)(Cl)Cl (centres undefined)
active: [18] 0.12 µM
not listed: [3] | [8] | [11] | [19]
inactive: all other assays above

CC[C@H](C)[C@H]1O[C@]2(C=C[C@@H]1C)C[C@@H]1C[C@@H](C/C=C(\C)[C@@H](O[C@H]3C[C@H](OC)[C@@H](O[C@H]4C[C@H](OC)[C@@H](NC)[C@H](C)O4)[C@H](C)O3)[C@@H](C)/C=C/C=C3\CO[C@@H]4[C@H](O)C(C)=C[C@@H](C(=O)O1)[C@]34O)O2
active: [2] 16.4 µM | [5] 87.5 µM | [6] 12.7 µM | [7] 15.5 µM | [8] 13.4 µM | [17] 16.9 µM | [9] 27.9 µM | [10] 23 µM | [12] 31.6 µM | [13] 39.6 µM | [14] 13.3 µM | [15] 14.4 µM
inactive: [1] | [3] | [4] | [18] | [16]

Cc1nn(-c2cc(NS(C)(=O)=O)c(Cl)cc2Cl)c(=O)n1C(F)F
active: [8] 50 µM | [10] 8.21 µM | [14] 13.6 µM
not listed: [3] | [11] | [13]
inactive: all other assays above

Cc1cc(C2CC2)nc(Nc2ccccc2)n1
active: [2] 50 µM | [8] 0.52 µM | [13] 74.6 µM
not listed: [11] | [19]
inactive: all other assays above

CCc1cccc(CC)c1N(COC)C(=O)CCl
active: [8] 50 µM
not listed: [11] | [19]
inactive: all other assays above

S=C1NCCN1
not listed: [11] | [19]
inactive: all other assays above

O=C(O)c1cc(Oc2ccc(C(F)(F)F)cc2Cl)ccc1[N+](=O)[O-]
active: [8] 50 µM | [10] 50 µM | [14] 50 µM | [15] 2.98 µM
not listed: [11] | [18]
inactive: all other assays above

CSc1nc(NC(C)C)nc(NC(C)C)n1
active: [6] 50 µM | [7] 35.9 µM | [8] 22.4 µM | [10] 3.25 µM | [13] 56.7 µM
not listed: [11] | [19]
inactive: all other assays above

CC1(C(=O)Nc2ccc(O)c(Cl)c2Cl)CCCCC1
active: [8] 67.2 µM
not listed: [2] | [11]
inactive: all other assays above

COP(=O)(NC(C)=O)SC (centres undefined)
not listed: [3] | [11] | [19]
inactive: all other assays above

CSc1nnc(C(C)(C)C)c(=O)n1N
not listed: [11] | [19]
inactive: all other assays above

CCOP(=S)(OCC)Oc1ccc([N+](=O)[O-])cc1
active: [8] 15.4 µM
not listed: [2] | [11] | [19]
inactive: all other assays above

CCCCOC(=O)[C@@H](C)Oc1ccc(Oc2ccc(C#N)cc2F)cc1
active: [8] 23.3 µM
not listed: [11] | [19]
inactive: all other assays above

CNC(=O)Oc1cccc2c1OC(C)(C)O2
not listed: [3] | [11]
inactive: all other assays above
